This passage reports binding signal results from publication PMC7862700, “An all-to-all approach to the identification of sequence-specific readers for epigenetic DNA modifications on cytosine”.

Assay in all cases: DAPPL (digital affinity profiling via proximity ligation, sequencing); 10 mM Tris-HCl pH 7.5, 50 mM NaCl, 1 mM DTT, 4% glycerol, room temperature, 30 min; GST-TFs on glutathione beads, 16-mer random dsDNA library, 0.1% formaldehyde crosslink after washing; high values mean tight binding
For one assay, the target named is T1, FEV (Homo sapiens, UniProt Q99581 1-238).
T1 sequence: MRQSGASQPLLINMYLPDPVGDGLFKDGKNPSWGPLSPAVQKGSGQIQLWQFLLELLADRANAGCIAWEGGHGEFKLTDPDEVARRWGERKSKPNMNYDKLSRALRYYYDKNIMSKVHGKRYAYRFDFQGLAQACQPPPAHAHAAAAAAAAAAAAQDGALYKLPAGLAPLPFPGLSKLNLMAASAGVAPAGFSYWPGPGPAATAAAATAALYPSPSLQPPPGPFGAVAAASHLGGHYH
To be noted: protein: recombinant; tags: N-terminal GST; dsDNA, one strand shown. A digest of the protocol: (§1)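 Human transcription factors fused to GST were expressed in yeast, captured on glutathione beads, given DNA barcodes and pooled with a GST-only negative control. Pools were incubated with 200 nmole of a 16-mer random double-stranded DNA library in Tris/NaCl/DTT/glycerol buffer at room temperature for 30 min. They were then washed, crosslinked with 0.1% formaldehyde, proximity-ligated (BsaI/T4 ligase, 1 h, 37 °C), PCR-amplified and sequenced on an Illumina NextSeq500. Binding signal is each 6-mer's read frequency for a factor divided by its frequency for the GST control.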

For the next assay, the target named is ETV5 (Homo sapiens, UniProt P41161 1-510). The settings on record: protein: recombinant; tags: N-terminal GST; dsDNA, one strand shown. The method, boiled down:
as §1

The target in the next assay is HSF1 (Homo sapiens, UniProt Q00613 1-529). The settings on record: protein: recombinant; tags: N-terminal GST; chain copies: 3; dsDNA, one strand shown. The method, boiled down:
as §1

The target of a further assay is T2, SPIC (Homo sapiens, UniProt Q8N5J4 1-248).
T2 sequence: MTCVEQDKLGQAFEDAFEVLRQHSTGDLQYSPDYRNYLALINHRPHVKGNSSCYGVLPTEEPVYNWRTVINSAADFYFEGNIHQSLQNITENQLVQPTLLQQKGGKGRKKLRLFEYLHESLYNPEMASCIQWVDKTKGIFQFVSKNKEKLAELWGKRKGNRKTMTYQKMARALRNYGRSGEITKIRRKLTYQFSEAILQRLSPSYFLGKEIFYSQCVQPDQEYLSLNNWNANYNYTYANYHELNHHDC
The settings on record: protein: recombinant; tags: N-terminal GST; dsDNA, one strand shown. A digest of the protocol:
as §1

Another assay deals with ELF4 (Homo sapiens, UniProt Q99607 1-663). The settings on record: protein: recombinant; tags: N-terminal GST; dsDNA, one strand shown. A digest of the protocol: as §1
Sequence of ELF4 (Q99607 whole entry): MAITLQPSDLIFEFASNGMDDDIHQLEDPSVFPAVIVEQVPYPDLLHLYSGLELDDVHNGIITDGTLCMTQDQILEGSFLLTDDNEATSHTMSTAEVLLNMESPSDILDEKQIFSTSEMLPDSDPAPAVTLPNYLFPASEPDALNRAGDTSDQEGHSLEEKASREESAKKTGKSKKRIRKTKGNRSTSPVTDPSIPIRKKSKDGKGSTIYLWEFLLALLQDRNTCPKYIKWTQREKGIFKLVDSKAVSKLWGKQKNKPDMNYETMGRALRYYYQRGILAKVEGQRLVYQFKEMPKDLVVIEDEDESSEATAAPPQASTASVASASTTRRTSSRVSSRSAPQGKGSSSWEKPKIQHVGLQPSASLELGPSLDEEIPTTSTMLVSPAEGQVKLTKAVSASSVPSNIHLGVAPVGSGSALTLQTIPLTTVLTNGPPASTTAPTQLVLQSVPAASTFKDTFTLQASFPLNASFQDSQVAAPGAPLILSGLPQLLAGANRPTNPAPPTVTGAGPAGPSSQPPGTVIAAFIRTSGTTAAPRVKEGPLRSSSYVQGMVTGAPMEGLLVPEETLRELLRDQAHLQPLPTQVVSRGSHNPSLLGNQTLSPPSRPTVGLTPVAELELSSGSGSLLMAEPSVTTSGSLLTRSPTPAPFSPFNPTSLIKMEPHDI
The next assay addresses T3, ELK4 (Homo sapiens, UniProt P28324-2 1-405).
T3 sequence: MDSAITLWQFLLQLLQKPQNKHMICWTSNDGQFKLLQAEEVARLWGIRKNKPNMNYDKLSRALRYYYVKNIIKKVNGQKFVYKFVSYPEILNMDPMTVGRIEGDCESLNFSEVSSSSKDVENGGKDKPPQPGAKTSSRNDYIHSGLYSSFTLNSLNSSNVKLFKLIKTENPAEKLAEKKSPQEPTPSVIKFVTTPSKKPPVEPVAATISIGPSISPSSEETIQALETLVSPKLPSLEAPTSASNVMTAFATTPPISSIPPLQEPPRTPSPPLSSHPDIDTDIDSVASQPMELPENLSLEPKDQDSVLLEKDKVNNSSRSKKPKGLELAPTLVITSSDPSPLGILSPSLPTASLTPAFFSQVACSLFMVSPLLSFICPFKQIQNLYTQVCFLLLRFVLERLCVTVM
To be noted: protein: recombinant; tags: N-terminal GST; dsDNA, one strand shown. A digest of the protocol: as §1

In the next assay the target is T4, ETV2 (Homo sapiens, UniProt O00321 1-342).
T4 sequence: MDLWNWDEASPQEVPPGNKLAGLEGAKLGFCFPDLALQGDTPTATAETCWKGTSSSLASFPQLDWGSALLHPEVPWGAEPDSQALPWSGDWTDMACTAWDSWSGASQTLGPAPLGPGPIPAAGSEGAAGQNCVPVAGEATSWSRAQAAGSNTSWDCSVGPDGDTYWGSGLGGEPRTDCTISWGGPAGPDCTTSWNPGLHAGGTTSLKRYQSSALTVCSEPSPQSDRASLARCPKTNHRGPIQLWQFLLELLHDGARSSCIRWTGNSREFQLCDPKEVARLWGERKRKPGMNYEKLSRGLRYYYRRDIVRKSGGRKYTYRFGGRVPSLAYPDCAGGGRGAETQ
The settings on record: protein: recombinant; tags: N-terminal GST; dsDNA, one strand shown. The method, boiled down: as §1

In another assay the target is T5, ELF3 (Homo sapiens, UniProt P78545 1-371).
T5 sequence: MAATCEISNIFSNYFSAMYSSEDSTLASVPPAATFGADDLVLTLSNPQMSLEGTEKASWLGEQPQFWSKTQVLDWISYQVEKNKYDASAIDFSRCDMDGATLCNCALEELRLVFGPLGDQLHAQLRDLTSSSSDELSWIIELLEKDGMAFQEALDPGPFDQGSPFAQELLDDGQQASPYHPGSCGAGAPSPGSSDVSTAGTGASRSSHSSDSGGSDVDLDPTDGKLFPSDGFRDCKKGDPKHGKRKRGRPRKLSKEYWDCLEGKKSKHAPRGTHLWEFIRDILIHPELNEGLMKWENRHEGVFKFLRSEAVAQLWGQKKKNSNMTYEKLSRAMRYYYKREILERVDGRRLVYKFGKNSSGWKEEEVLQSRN
The settings on record: protein: recombinant; tags: N-terminal GST; dsDNA, one strand shown. A digest of the protocol: as §1

The target in another assay is CRX (Homo sapiens, UniProt O43186 1-299). The settings on record: protein: recombinant; tags: N-terminal GST; dsDNA, one strand shown. A digest of the protocol: as §1
Sequence of CRX (O43186 whole entry): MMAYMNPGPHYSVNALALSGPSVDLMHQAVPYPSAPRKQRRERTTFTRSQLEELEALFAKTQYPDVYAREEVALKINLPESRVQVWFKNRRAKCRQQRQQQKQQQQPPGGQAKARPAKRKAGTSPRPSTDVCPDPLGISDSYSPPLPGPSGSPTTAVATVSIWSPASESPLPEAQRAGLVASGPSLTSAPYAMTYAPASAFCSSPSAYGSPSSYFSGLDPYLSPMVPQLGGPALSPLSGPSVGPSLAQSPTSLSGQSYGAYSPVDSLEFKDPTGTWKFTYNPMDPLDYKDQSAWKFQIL
The target of another assay is ETV1 (Homo sapiens, UniProt P50549 1-477). The settings on record: protein: recombinant; tags: N-terminal GST; dsDNA, one strand shown. A digest of the protocol:
as §1

In a further assay the target is T6, ERF (Homo sapiens, UniProt P50548 1-548).
T6 sequence: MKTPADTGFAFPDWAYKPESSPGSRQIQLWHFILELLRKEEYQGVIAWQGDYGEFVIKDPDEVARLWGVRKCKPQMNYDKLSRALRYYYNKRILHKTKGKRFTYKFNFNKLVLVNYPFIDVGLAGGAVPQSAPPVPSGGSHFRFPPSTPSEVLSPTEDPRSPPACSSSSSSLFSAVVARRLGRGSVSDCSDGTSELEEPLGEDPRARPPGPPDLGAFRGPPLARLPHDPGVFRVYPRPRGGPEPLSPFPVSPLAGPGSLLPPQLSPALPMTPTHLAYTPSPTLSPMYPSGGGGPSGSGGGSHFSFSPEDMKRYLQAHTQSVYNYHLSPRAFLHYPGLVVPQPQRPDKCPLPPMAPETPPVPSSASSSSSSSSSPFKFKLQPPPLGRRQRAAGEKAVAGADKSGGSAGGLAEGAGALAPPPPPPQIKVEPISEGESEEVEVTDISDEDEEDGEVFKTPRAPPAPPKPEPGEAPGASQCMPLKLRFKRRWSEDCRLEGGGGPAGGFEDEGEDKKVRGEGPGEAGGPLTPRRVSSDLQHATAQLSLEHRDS
To be noted: protein: recombinant; tags: N-terminal GST; dsDNA, one strand shown. The method, boiled down:
as §1

In another assay the target is T7, ETV3L (Homo sapiens, UniProt Q6ZN32 1-361).
T7 sequence: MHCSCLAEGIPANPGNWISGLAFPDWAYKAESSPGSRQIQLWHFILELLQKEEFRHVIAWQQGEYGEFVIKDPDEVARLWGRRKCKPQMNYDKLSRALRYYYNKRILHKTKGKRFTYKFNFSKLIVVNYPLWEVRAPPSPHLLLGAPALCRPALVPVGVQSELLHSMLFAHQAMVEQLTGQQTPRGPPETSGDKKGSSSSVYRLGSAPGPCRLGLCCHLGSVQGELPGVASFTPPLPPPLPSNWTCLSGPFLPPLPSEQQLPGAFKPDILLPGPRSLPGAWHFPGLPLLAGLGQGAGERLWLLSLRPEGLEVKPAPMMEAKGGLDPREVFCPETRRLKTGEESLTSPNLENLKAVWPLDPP
To be noted: protein: recombinant; tags: N-terminal GST; dsDNA, one strand shown. A digest of the protocol:
as §1

Another assay concerns the target T8, ETS2 (Homo sapiens, UniProt P15036 1-469).
T8 sequence: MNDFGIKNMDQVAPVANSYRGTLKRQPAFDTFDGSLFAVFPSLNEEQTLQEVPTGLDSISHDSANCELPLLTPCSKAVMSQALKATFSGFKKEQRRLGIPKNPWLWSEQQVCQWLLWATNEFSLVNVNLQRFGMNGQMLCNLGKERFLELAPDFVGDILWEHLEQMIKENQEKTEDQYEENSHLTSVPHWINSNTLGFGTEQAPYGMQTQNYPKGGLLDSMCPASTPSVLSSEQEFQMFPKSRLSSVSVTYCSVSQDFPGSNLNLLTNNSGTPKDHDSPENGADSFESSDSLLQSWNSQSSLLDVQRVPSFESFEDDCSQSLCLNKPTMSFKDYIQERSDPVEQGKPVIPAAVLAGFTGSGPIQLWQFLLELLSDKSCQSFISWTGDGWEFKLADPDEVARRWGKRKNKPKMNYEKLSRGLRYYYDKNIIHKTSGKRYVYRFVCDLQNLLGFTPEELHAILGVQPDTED
The settings on record: protein: recombinant; tags: N-terminal GST; dsDNA, one strand shown. The method, boiled down: as §1

Another assay addresses T9, SPDEF (Homo sapiens, UniProt O95238 1-335).
T9 sequence: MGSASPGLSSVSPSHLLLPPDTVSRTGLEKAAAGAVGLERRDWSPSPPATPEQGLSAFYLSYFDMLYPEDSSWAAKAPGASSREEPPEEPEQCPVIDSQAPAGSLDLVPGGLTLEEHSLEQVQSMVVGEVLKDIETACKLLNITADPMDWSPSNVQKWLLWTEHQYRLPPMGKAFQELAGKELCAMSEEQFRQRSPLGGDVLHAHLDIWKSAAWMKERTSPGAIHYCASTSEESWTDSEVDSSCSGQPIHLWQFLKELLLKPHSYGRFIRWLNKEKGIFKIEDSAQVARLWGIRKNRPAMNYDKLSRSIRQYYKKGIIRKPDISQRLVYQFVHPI
To be noted: protein: recombinant; tags: N-terminal GST; dsDNA, one strand shown. The method, boiled down:
as §1

A further assay deals with T10, ETV7 (Homo sapiens, UniProt Q9Y603 1-341).
T10 sequence: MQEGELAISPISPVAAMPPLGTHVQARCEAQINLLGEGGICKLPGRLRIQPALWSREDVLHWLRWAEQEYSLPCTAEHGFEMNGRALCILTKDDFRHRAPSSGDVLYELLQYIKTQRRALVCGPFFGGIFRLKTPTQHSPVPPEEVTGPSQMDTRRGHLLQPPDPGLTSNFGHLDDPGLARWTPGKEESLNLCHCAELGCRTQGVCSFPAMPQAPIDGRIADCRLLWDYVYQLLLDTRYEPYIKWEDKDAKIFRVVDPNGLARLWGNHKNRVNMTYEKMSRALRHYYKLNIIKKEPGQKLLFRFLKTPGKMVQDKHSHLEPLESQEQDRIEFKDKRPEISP
The settings on record: protein: recombinant; tags: N-terminal GST; dsDNA, one strand shown. The method, boiled down:
as §1

In another assay the target is T11, ELF5 (Homo sapiens, UniProt Q9UKW6-2 1-255).
T11 sequence: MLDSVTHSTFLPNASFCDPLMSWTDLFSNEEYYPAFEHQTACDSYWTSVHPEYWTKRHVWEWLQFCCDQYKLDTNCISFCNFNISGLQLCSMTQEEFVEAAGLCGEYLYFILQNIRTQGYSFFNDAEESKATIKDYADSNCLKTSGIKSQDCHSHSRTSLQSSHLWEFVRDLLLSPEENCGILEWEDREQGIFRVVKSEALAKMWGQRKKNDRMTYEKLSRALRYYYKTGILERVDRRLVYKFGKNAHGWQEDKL
The settings on record: protein: recombinant; tags: N-terminal GST; dsDNA, one strand shown. A digest of the protocol:
as §1

A further assay concerns the target T12, ETV3 (Homo sapiens, UniProt P41162-2 1-143).
T12 sequence: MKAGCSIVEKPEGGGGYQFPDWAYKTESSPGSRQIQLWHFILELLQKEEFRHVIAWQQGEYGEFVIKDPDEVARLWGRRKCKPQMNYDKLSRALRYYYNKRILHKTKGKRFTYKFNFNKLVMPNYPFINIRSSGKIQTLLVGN
The settings on record: protein: recombinant; tags: N-terminal GST; dsDNA, one strand shown. A digest of the protocol: as §1

Another assay has as its target ETV6 (Homo sapiens, UniProt P41212 1-452). To be noted: protein: recombinant; tags: N-terminal GST; dsDNA, one strand shown. A digest of the protocol: as §1

Sequence of HSF1 (Q00613 whole entry): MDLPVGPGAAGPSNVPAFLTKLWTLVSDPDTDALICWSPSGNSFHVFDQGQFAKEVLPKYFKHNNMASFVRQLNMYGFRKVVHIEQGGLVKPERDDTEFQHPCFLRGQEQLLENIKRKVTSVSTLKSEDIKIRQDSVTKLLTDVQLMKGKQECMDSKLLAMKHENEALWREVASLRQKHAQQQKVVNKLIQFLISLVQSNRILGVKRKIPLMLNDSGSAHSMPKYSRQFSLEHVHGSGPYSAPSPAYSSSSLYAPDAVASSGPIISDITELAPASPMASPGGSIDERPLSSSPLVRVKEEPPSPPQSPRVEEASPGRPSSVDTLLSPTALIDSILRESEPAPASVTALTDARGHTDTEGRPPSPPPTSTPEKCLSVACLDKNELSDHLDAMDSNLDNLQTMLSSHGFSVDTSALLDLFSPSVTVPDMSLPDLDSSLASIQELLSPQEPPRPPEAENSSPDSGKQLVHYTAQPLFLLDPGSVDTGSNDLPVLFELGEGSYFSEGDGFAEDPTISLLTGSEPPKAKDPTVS
Sequence of ETV1 (P50549 whole entry): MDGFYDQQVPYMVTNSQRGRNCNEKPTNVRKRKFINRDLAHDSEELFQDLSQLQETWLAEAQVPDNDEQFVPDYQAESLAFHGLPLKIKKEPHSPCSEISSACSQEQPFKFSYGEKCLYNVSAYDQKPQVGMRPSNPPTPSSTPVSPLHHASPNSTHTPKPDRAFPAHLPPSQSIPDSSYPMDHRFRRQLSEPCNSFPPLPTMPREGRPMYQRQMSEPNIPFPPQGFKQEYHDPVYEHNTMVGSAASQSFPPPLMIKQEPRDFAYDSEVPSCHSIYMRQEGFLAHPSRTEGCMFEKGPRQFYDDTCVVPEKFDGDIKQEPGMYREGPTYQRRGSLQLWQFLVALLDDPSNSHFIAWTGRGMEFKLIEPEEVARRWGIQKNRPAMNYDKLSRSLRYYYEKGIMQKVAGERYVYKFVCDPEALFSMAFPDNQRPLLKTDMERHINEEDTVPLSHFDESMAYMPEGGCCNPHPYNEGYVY
Sequence of ETV6 (P41212 whole entry): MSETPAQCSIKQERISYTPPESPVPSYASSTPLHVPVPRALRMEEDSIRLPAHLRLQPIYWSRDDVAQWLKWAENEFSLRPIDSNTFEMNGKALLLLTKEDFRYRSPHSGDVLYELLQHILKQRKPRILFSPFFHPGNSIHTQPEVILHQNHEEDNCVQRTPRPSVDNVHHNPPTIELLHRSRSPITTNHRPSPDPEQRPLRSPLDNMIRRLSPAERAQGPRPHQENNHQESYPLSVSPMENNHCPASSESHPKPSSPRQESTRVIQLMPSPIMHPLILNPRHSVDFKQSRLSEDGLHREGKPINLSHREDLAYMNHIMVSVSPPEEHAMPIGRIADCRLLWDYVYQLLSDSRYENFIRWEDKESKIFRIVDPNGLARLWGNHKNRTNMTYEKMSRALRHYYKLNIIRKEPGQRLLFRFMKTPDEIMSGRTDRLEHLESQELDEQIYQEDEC
Sequence of ETV5 (P41161 whole entry): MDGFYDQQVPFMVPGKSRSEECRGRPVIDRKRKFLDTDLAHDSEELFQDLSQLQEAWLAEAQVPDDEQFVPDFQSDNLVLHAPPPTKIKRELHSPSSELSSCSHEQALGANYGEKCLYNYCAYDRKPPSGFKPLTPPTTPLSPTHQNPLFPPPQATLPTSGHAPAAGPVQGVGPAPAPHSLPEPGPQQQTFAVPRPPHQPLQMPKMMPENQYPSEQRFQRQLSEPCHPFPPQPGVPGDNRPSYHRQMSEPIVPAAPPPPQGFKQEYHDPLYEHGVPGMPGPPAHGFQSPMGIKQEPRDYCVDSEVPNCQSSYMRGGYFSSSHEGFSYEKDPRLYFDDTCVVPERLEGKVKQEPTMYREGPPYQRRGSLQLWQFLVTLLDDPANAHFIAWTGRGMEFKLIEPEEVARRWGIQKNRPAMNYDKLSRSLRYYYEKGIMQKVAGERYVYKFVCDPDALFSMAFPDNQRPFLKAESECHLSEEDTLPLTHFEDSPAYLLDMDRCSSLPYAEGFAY

With TATGGC, the binding signal was 1.36 fold enrichment (6-mer frequency, TF over GST control) in the assay with FEV; 1.33 fold enrichment (6-mer frequency, TF over GST control) with ETV5; 1.2 fold enrichment (6-mer frequency, TF over GST control) in the assay with HSF1; 1.17 fold enrichment (6-mer frequency, TF over GST control) with SPIC; 1.2 fold enrichment (6-mer frequency, TF over GST control) in the assay with ELF4; 1.2 fold enrichment (6-mer frequency, TF over GST control) with ELK4. In addition, the binding signal is 1.41 fold enrichment (6-mer frequency, TF over GST control) with ETV2; 1.29 fold enrichment (6-mer frequency, TF over GST control) with ELF3; 1.34 fold enrichment (6-mer frequency, TF over GST control) in the assay with CRX; 1.25 fold enrichment (6-mer frequency, TF over GST control) with ETV1; 1.25 fold enrichment (6-mer frequency, TF over GST control) with ERF; 1.23 fold enrichment (6-mer frequency, TF over GST control) with ETV3L. Moreover, the binding signal is 1.2 fold enrichment (6-mer frequency, TF over GST control) with ETS2; 1.27 fold enrichment (6-mer frequency, TF over GST control) with SPDEF; 1.26 fold enrichment (6-mer frequency, TF over GST control) in the assay with ETV7; 1.23 fold enrichment (6-mer frequency, TF over GST control) in the assay with ELF5; 1.31 fold enrichment (6-mer frequency, TF over GST control) with ETV3; 1.29 fold enrichment (6-mer frequency, TF over GST control) with ETV6.
